# AmpC detergent – qHTS Inhibitors of AmpC Beta-Lactamase (assay with detergent). AmpC hydrolysis of nitrocefin, absorbance 480 nm, 0.01% Triton. Potency, µM (highest dose often 114 µM), for inactives: at the top dose activity change, negative = inhibition, usual class: inhibitors. AID 485294, 2010. P00811. 370,000 compounds, 0.041% hits;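 also: 0% = no-compound wells and -100% = no-enzyme wells; nearly all actives have a fitted effect of over 25% in size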
# Target sequence (P00811 whole entry, looked up): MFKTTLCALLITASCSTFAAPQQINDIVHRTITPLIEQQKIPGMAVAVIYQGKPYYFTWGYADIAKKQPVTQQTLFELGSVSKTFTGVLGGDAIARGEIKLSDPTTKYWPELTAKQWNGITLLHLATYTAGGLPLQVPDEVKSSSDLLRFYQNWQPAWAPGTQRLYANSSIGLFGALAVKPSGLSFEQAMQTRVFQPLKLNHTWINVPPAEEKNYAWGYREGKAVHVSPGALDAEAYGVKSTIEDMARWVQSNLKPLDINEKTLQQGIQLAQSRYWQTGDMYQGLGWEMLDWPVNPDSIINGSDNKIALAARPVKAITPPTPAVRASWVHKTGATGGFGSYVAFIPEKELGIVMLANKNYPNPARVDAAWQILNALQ
#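 20 mM phosphate pH 7.0 + 0.01% (detergent screen) or 0.0001% Triton X-100; 5.3 nM AmpC reagent; cpd preinc 15 min RT; nitrocefin (800 uM stock) to start; A480 q20 s × 4 min; Activity was normalised to no-enzyme and no-compound control wells.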
# Sm TGR inh – qHTS Assay for the Inhibitors of Schistosoma Mansoni Peroxiredoxins; purified TGR, DTNB reduction, TNB absorbance 405 nm; Potency, µM (highest dose often 114 µM), inactives show at the top dose activity change, negative = inhibition, hits mostly inhibitors; 360,000 compounds, 3% hits; Schistosoma mansoni thioredoxin glutathione reductase (TGR), Q962Y6; AID 485364, 2010; also: nearly all actives have a fitted effect of over 60% in size
#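 First, TGR (20 nM dispensed) and NADPH were mixed with compound. Second, a 15 min room-temperature incubation followed. Third, further NADPH and then DTNB were added to start the reaction. Finally, TNB absorbance was monitored kinetically.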
# AmpC no deterg – qHTS Inhibitors of AmpC Beta-Lactamase (assay without detergent); P00811; Potency, µM (titrated, usually from 57.1 µM), for inactives: at the top dose activity change, negative = inhibition, most hits filed as inhibitors; 330,000 compounds, 0.52% hits; AmpC nitrocefin hydrolysis, absorbance 480 nm, 0.0001% Triton;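 also: plate controls were no compound for no effect and no enzyme for full effect; nearly all actives have a fitted effect of over 20% in size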
#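 20 mM phosphate pH 7.0 + 0.01% (detergent screen) or 0.0001% Triton X-100; 5.3 nM AmpC reagent; cpd preinc 15 min RT; nitrocefin (800 uM stock) to start; A480 q20 s × 4 min; Activity was normalised to no-enzyme and no-compound control wells.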
# Giardia FBPA inh – qHTS Assay for Inhibitors of Fructose-1,6-bisphosphate Aldolase from Giardia Lamblia; purified Giardia FBPA; 290,000 compounds, 0.71% hits; A8B2U2; AID 2451, 2010; Potency, µM (top dose mostly 59.6 µM), for the others: top-dose activity, negative = inhibition, actives largely listed as inhibitors; also: nearly all actives have a fitted effect of over 55% in size
# Target sequence (A8B2U2 whole entry, looked up): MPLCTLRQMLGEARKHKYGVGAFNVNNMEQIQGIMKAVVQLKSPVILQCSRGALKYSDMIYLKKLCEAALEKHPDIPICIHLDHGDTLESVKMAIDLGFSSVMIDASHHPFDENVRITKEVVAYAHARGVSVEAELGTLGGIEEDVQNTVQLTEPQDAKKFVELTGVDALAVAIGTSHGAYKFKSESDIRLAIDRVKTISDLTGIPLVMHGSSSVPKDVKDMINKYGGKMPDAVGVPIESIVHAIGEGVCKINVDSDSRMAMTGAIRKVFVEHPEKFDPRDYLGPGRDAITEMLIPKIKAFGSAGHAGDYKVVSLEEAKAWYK
#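 40 nM FBPA preincubated 10 min at RT with compound (up to 57.5 uM final), then substrate plus GAPDH/TPI/NAD/arsenate coupling and diaphorase/resazurin added. Fluorescence read after 20 min at RT, 525/598 nm.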
# An asterisk follows results filed as active; ? = inconclusive; · = not tested or not shown; [ ] = dose if it differs, or a comment. An excerpt weighted towards active compounds, which were near 3.6% of everything screened. Calls follow the shape of the dose curve; as a rule, active = well fitted curve in the direction sought with a large enough effect; inconclusive = small, poorly fitted or top-dose-only effect, or another doubt; inactive = no such curve, though single readings can be large; an effect the other way counts as inactive or inconclusive. Unless noted, % is scaled to controls: 0 for no effect and ±100 for the full control effect; potency is read from the fitted curve at half-maximal effect.
SMILES,AmpC detergent,Sm TGR inh,AmpC no deterg,Giardia FBPA inh
Cc1ccc(Nc2nc(N)nc(CN3CCN(C(=O)c4ccco4)CC3)n2)cc1Cl,-1.9%,39.8µM*,59.5%,-12.3%
COc1ccc(N2C(=O)C3C4C=CC(C5CC45)C3C2=O)c([N+](=O)[O-])c1 (configuration not stated),-7.3%,-27.1%,-26.1%,-1.3%
CN(Cc1cnccn1)C(=O)CC1C(=O)NCCN1Cc1ccc(F)cc1Cl (configuration not stated),-4.4%,38.0%,0.3%,·
CC1CCCCN1Cc1c(O)ccc2c(=O)c(-c3ccc(Cl)cc3)coc12 (configuration not stated),?,7.1%,5.1%,-2.5%
CCC(c1nnnn1Cc1ccco1)N(Cc1cc2cc(C)cc(C)c2[nH]c1=O)CC1CCCO1 (configuration not stated),-10.9%,22.4µM*,81.2%,-20.9%
COc1ccc2cc(C(c3nnnn3CCc3ccccc3)N3CCC(O)CC3)c(=O)[nH]c2c1 (configuration not stated),-3.1%,-25.7%,53.0%,1.5%
CC1(C)Cc2nc3oc4c(NCc5ccccc5)ncnc4c3cc2CO1,2.1%,0.8%,-15.6%,6.5%
CCN1CCOC(=O)C1CC(=O)Nc1cc(C)ccc1OC (configuration not stated),-0.7%,17.8µM*,·,·
CCCCCCC(=O)N(O)C1CC(=O)N(c2ccc(F)cc2)C1=O (configuration not stated),-7.8%,0.631µM*,-29.1%,-11.7%
CCN(CC)C(=O)OCCc1cc2ccccc2c(=O)o1,-2.3%,3.16µM*,-25.4%,·
Cc1ccccc1NC(=O)Cn1c(CCC(=O)O)ccc1-c1cccs1,-1.7%,39.8µM*,-32.5%,7.6%
O=C(N/N=C/c1cn(Cc2cccc(F)c2)c2ccccc12)c1cc(O)cc(O)c1,?,-28.8%,12.6µM*,-6.8%
OCCSc1nc(N2CCOCC2)nc(N2CCOCC2)n1,2.7%,8.0%,-13.4%,0.0%
O=C(NCCSc1ccc(Cl)cc1)c1ccco1,-0.7%,-1.6%,-18.4%,-2.5%
O=C(CCl)N(Cc1cc(=O)[nH]c2ccccc12)c1ccccc1,-7.1%,3.55µM*,-11.5%,-1.1%
O=C(N/N=C/c1c(O)n(CCc2ccccc2)c(=O)[nH]c1=O)c1ccncc1,-1.5%,17.8µM*,-34.4%,2.6%
O=C(CCS(=O)(=O)c1cc(Br)cc2c1N(C(=O)C1CC1)CC2)N1CCN(c2cccc(Cl)c2)CC1,6.5%,-7.8%,·,·
COc1cc(OC)c(-c2nn3c(-c4ccco4)nnc3s2)cc1OC,-6.9%,11.2µM*,163.5%,-4.3%
COc1ccccc1COCC(O)CNCC1(N2CCCCC2)CCCCC1 (configuration not stated),0.2%,-5.0%,0.141µM*,-1.3%
Cc1ccc(NC(=O)CSc2n[nH]c(-c3cccnc3)n2)cc1Cl,-3.3%,1.7%,-44.4%,13.0%
Clc1ccc(C2Nc3cccc4cccc(c34)N2)cc1Cl,?,14.1µM*,-36.7%,-26.4%
Cc1cc(C)cc(N(C)S(=O)(=O)c2nnc(NC(=O)COc3ccc(C)c(C)c3)s2)c1,4.0%,0.8%,·,·
CN(C)c1ncc2nc(CCc3ccccc3)c(=O)n(-c3ccccc3)c2n1,·,·,·,-1.5%
CCN1c2ccccc2N(C)C1(C)c1ccccc1 (configuration not stated),?,35.5µM*,33.5%,?
Cc1ccccc1-c1nc(CS(=O)CC(=O)NCc2ccccn2)c(C)o1 (configuration not stated),?,?,9.8%,7.4%
SMILES,AmpC detergent,Sm TGR inh,AmpC no deterg,Giardia FBPA inh
CCOc1cccc(CNc2ccc(O)cc2)c1OCc1ccc(Cl)cc1,-16.2%,31.6µM*,-33.8%,?
Cc1ccc(NC(=O)Cn2c(CCC(=O)O)ccc2-c2cccs2)cc1,?,25.1µM*,-54.4%,21.7%
COc1cc([N+](=O)[O-])cc2cc(C(=O)N3CCCC3)c(=O)oc12,4.0%,5.4%,3.9%,0.8%
BrC(=C\c1ccccc1)/C=N/Nc1nc2ccccc2[nH]1,-1.7%,20µM*,-37.3%,?
COc1ccccc1N1CCN(CC(=O)c2ccc3ccn(C(C)=O)c3c2)CC1,-8.3%,25.1µM*,-8.7%,-12.8%
Cc1ccc(NC(=O)CNC(=O)c2ccco2)nc1,2.3%,0.0%,2.6%,·
CC(C)C(C(=O)O)N1CCS(=O)(=O)CC1 (configuration not stated),1.0%,1.7%,-17.6%,4.1%
CCOc1ccc(C(C)=O)cc1N1C(=O)C2C3C=CC(C3)C2C1=O (configuration not stated),?,?,-7.4%,-0.2%
CN(C)S(=O)(=O)c1ccc(C(=O)NCC(c2cccs2)N2CCOCC2)cc1 (configuration not stated),-18.1%,56.2µM*,-6.2%,·
O=C(NCc1ccccn1)c1ccc(Cn2cc(Br)cn2)o1,-1.3%,?,?,-4.8%
CCOc1cc(NS(=O)(=O)c2ccccc2)c(OCC)cc1NC(=O)c1ccco1,0.3%,31.6µM*,-3.7%,?
Cc1csc2ncc(C(=O)N3CCCc4ccccc43)c(=O)n12,?,5.0%,3.55µM*,0.0%
O=c1oc2ccccc2c(Nc2cc3ccccc3cc2O)c1[N+](=O)[O-],3.9%,-28.9%,-29.7%,6.29µM*
CC12CCC=CC1C(c1cccc(Br)c1)N(Cc1ccccc1)C2=O (configuration not stated),·,·,·,0.7%
NS(=O)(=O)c1cccc(NC(=O)COC(=O)C2CCCCC2)c1,-6.8%,-1.0%,-22.8%,7.3%
COc1ccc(CCNC(=O)c2c(C)nn(-c3ccc(F)cc3)c2-n2cccc2)c(OC)c1OC,-0.3%,9.0%,·,·
O=C(COC(=O)c1cccc(S(=O)(=O)N2CCc3ccccc3C2)c1)NCc1ccco1,?,28.2µM*,-46.1%,-0.5%
Cc1ccsc1C=Nc1ccc(O)cc1,-9.0%,17.8µM*,-25.0%,5.61µM*
O=C(c1ccc(Cn2cc(Br)cn2)o1)n1cccn1,2.0%,-25.4%,0.501µM*,4.7%
O=C1NC(=O)N(Cc2ccc(F)cc2)C(=O)/C1=C\c1ccc([N+](=O)[O-])s1,-6.0%,2.24µM*,11.2µM*,-29.5%
CCCC1=[N+](CC(C)=O)CCn2c(C)ccc21,1.3%,28.2µM*,-0.7%,-9.0%
O=C(CCl)Nc1nccs1,3.5%,3.16µM*,-9.9%,-9.8%
